From PubChem BioAssay
TDP1 cell CPT: DT40-hTDP1 cell growth loss with CPT; chicken DT40 Tdp1-/-;hTDP1 cells + 20 nM CPT, ATP luminescence, 48 h; Potency, µM (series often up to 46.2 µM), inactives show at the highest dose activity change, negative = growth inhibition, usual class: inhibitors; 12% of 420,000 active; AID 686979; also: % is scaled to controls: 0 for no effect and ±100 for the full control effect; nearly all actives have a fitted effect of over 55% in size
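Cell growth measured by CellTiter-Glo luminescence after a minimum 48 h, 37 C compound exposure with 20 nM CPT in Tdp1-knockout DT40 cells stably expressing hTDP1, seeded 400/well; qHTS titration format.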
TGFb SMAD3 inh: blocks TGF-b signaling. HepG2 CAGA-GFP TGF-b/SMAD3 reporter, GFP fluorescence, 18 h; TGF-beta stimulated, 500 pg/mL final. AID 588855. 1.2% of 410,000 active. Potency, µM (series often up to 46.1 µM), inactives show top-dose activity, negative = inhibition, usual class: inhibitors; also: % is scaled to controls: 0 for no effect and ±100 for the full control effect; nearly all actives have a fitted effect of over 65% in size
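Cell-based qHTS in HEPG2 carrying a CAGA-GFP Smad reporter; compounds added before 500 pg/mL final TGF-beta, 18 h incubation at 37 degrees C, GFP fluorescence quantified per cell by imaging cytometry.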
HepG2 tox: kills HepG2 cells in TGF-b inhibitor counter-screen; HepG2 CAGA-GFP viability, ATP luminescence, 18 h; Potency, µM (titrated, usually from 46.1 µM), for the others: at the top dose activity change, negative = cytotoxicity, actives largely listed as cytotoxic; 0.76% of 410,000 active; AID 588856
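HepG2 CAGA-GFP cells (1000/well, DMEM with 1% FBS) received compound, then TGF-beta at 500 pg/mL final, and were incubated 18 hours at 37 degrees C. Viability was read by CellTiter-Glo luminescence. Media-only wells were set as complete cell-killing and DMSO as no toxicity.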
TDP1 cell noCPT: qHTS for Inhibitors of human tyrosyl-DNA phosphodiesterase 1 (TDP1): qHTS in cells in absence of CPT. DT40 Tdp1-/- hTDP1 cells, no CPT, ATP luminescence, 48 h. Potency, µM (doses to about 46.2 µM), for the others: at the top dose activity change, negative = growth inhibition, usual class: inhibitors. 15% of 420,000 active; also: % is scaled to controls: 0 for no effect and ±100 for the full control effect; nearly all actives have a fitted effect of over 55% in size
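Chicken DT40 Tdp1-/- cells stably complemented with human TDP1 were seeded at 400 cells/well with DMSO in place of 20 nM camptothecin. After compound pinning, cells grew at least 48 hr at 37 °C; viability read by CellTiter-Glo luminescence.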
S2 tox: reduces viability in counter-screen for ATXN expression inhibitors; S2 cells (HEK-293 line with an ATXN2-luciferase reporter) viability, CellTiter-Fluor protease fluorescence, 24 h; Potency, µM (doses to about 56.7 µM), usual class: cytotoxic; 0.49% of 400,000 active; AID 651635; also: nearly all actives have a fitted effect of over 40% in size
ATXN2 expr inh: reduces ATXN2 reporter expression in HEK-293 cells. HEK-293 ATXN2-luciferase reporter, luminescence, 24 h. Potency, µM (top dose mostly 57 µM), for inactives: top-dose activity change, negative = inhibition, hits mostly inhibitors. 0.72% of 360,000 active; also: % is scaled to controls: 0 for no effect and ±100 for the full control effect; nearly all actives have a fitted effect of over 55% in size
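qHTS (up to 57 uM final) was run with 24 h compound exposure of reporter cells at 37 °C. Each well was multiplexed: SteadyGlo luminescence measured ATXN2-luciferase expression after a fluorogenic Gly-Phe-AFC viability readout (25 uM final).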
Active calls of the source: *; ! = not active in a repeat; [ ] = another dose, or the depositor's remark. Hits are enriched below; roughly 17% of the tested compounds scored in any of these assays. Calls follow the shape of the dose curve; as a rule, active = well fitted curve in the direction sought with a large enough effect; inconclusive = small, poorly fitted or top-dose-only effect, or another doubt; inactive = no such curve, though single readings can be large; an effect the other way counts as inactive or inconclusive. Potency is read from the fitted curve at half-maximal effect.

How did CCc1cccc(C)c1NC(=O)c1ccc2c(c1)CCN2S(=O)(=O)CC do in these assays?
TDP1 cell CPT: inconclusive; TGFb SMAD3 inh: 2%; HepG2 tox: -2%; TDP1 cell noCPT: 12µM*; S2 tox: inactive; ATXN2 expr inh: -5%

How did C[C@H](CO)N1C[C@H](C)[C@H](CN(C)Cc2ccccc2)Oc2ncc(Br)cc2C1=O do in these assays?
TDP1 cell CPT: -12%; TGFb SMAD3 inh: 4%; HepG2 tox: 1%; TDP1 cell noCPT: -23%; S2 tox: inactive; ATXN2 expr inh: -9%

Results for COc1ccc(/C=N/N2C(=O)CSC2=S)cc1 ?
TDP1 cell CPT: inconclusive; TGFb SMAD3 inh: 3%; HepG2 tox: -5%; TDP1 cell noCPT: inconclusive; S2 tox: inactive; ATXN2 expr inh: 3%

How did Cc1ccc(Cn2c(=O)n(-c3ccccc3)c(=O)c3ccc(C(=O)NCc4ccco4)cc32)cc1 do in these assays?
TDP1 cell CPT: 12µM*; TGFb SMAD3 inh: inconclusive; HepG2 tox: -43%; TDP1 cell noCPT: inconclusive; S2 tox: inconclusive; ATXN2 expr inh: inconclusive

Results for CN(C)c1ccc(C(=C2C=CC(=[N+](C)C)C=C2)c2ccc(N(C)C)cc2)cc1 ?
TDP1 cell CPT: 0.23µM*; TGFb SMAD3 inh: inconclusive; HepG2 tox: -93%; TDP1 cell noCPT: 0.52µM*; S2 tox: 18µM*; ATXN2 expr inh: 7.7µM*

Results for O=C(Cc1ccc(F)cc1)N1CCN(c2ccc([N+](=O)[O-])cc2)CC1 ?
TDP1 cell CPT: 21µM*; TGFb SMAD3 inh: -13%; HepG2 tox: -25%; TDP1 cell noCPT: inconclusive; S2 tox: inactive

Results for CC(C)(C)c1ccc(C(=O)c2c[nH]c(C(=O)NCCCN3CCOCC3)c2)cc1 ?
TDP1 cell CPT: inconclusive; TGFb SMAD3 inh: -14%; HepG2 tox: -1%; TDP1 cell noCPT: 18µM*; S2 tox: inactive; ATXN2 expr inh: 7%

How did Cc1cc(C)cc(Oc2c(C(F)(F)F)oc3cc(OCC(=O)NC4CCCCC4)ccc3c2=O)c1 do in these assays?
TDP1 cell CPT: -8%; TGFb SMAD3 inh: 0%; HepG2 tox: 1%; TDP1 cell noCPT: inconclusive; S2 tox: inactive; ATXN2 expr inh: 4%

Results for O=C(CN1CCN(S(=O)(=O)c2ccccc2)CC1)Nc1ccc(Cl)c([N+](=O)[O-])c1 ?
TDP1 cell CPT: 21µM*; TGFb SMAD3 inh: -4%; HepG2 tox: -22%; TDP1 cell noCPT: 23µM*; S2 tox: inactive; ATXN2 expr inh: -23%

What do the screens show for `CCCN1CNc2c(c(=O)[nH]c(=S)n2CCc2ccc(OCC)c(OCC)c2)C1`?
TDP1 cell CPT: -20%; TDP1 cell noCPT: inconclusive

What do the screens show for `Cc1ccc(/C=C2\CCCC3=C2NC(=S)NC3c2ccc(C)cc2)cc1` (configuration not stated)?
TDP1 cell CPT: -48%; TGFb SMAD3 inh: inconclusive; HepG2 tox: -16%; TDP1 cell noCPT: inconclusive; S2 tox: inactive; ATXN2 expr inh: 1%

What do the screens show for `CC(NC(=O)c1ccc2nc(Cc3cccc(Cl)c3)oc2c1)c1ccncn1` (configuration not stated)?
TDP1 cell CPT: -18%; TGFb SMAD3 inh: inconclusive; HepG2 tox: -21%; TDP1 cell noCPT: inconclusive; S2 tox: inconclusive

How did CCC(NS(=O)(=O)c1ccc2c(c1)NC(=O)C(C)C(=O)N2)c1cccs1 (configuration not stated) do in these assays?
TDP1 cell CPT: -17%; TGFb SMAD3 inh: -1%; HepG2 tox: -3%; TDP1 cell noCPT: -6%; S2 tox: inactive; ATXN2 expr inh: -2%

How did CC1=C(C(=O)Nc2ccccc2)C(c2ccc(O)cc2)n2nc(-c3ccc(Cl)cc3)nc2N1 (configuration not stated) do in these assays?
TDP1 cell CPT: inconclusive; TGFb SMAD3 inh: inconclusive; HepG2 tox: -77%; TDP1 cell noCPT: inconclusive; S2 tox: 28µM*; ATXN2 expr inh: 0%

Results for COc1cccc(Nc2sc(C(=O)c3ccc4c(c3)OCO4)c(N)c2S(=O)(=O)c2ccccc2)c1 ?
TGFb SMAD3 inh: 36%; HepG2 tox: 6%; S2 tox: inactive; ATXN2 expr inh: -9%

Results for COc1cccc(CNc2ncnc3cc(OC)c(OC)cc23)c1 ?
TDP1 cell CPT: inconclusive; TGFb SMAD3 inh: 7%; HepG2 tox: -2%; TDP1 cell noCPT: inconclusive; S2 tox: inactive; ATXN2 expr inh: -10%

How did Cc1csc2nc(COC(=O)c3ccc(F)cc3)cc(=O)n12 do in these assays?
TDP1 cell CPT: inconclusive; TGFb SMAD3 inh: -2%; HepG2 tox: -16%; TDP1 cell noCPT: 16µM*; S2 tox: inactive; ATXN2 expr inh: -9%

What do the screens show for `CCOc1ccc(C(=O)N[C@H](C(=O)Nc2ccc(S(=O)(=O)Nc3nccs3)cc2)C(C)C)cc1`?
TDP1 cell CPT: 11%; TGFb SMAD3 inh: -9%; HepG2 tox: 7%; TDP1 cell noCPT: -14%; S2 tox: inconclusive; ATXN2 expr inh: 2%

What do the screens show for `ClCc1nnc(-c2ccccc2)o1`?
TDP1 cell CPT: inconclusive; TGFb SMAD3 inh: inconclusive; HepG2 tox: -94%; TDP1 cell noCPT: 26µM*; S2 tox: inconclusive

How did CC1CCN(C(=O)c2ccc(S(=O)(=O)Cc3cccc(F)c3)c([N+](=O)[O-])c2)CC1 do in these assays?
TDP1 cell CPT: inconclusive; TGFb SMAD3 inh: -5%; HepG2 tox: -31%; TDP1 cell noCPT: inconclusive; S2 tox: inactive; ATXN2 expr inh: -8%

How did COCCNc1ncnc2ccc(-c3ccc(C(=O)N(C)C)cc3)cc12 do in these assays?
TDP1 cell CPT: -12%; TDP1 cell noCPT: -2%

How did O=C(NNC(=O)c1ccccc1Cl)c1ccc2c(c1)OCCO2 do in these assays?
TDP1 cell CPT: -1%; TGFb SMAD3 inh: -4%; HepG2 tox: 0%; TDP1 cell noCPT: -1%; S2 tox: inconclusive

Results for O=c1c2cc(NC(=S)NC3CCCCC3)ccc2nc2n1CCCCC2 ?
TDP1 cell CPT: 18µM*; TGFb SMAD3 inh: 2%; HepG2 tox: -10%; TDP1 cell noCPT: inconclusive; S2 tox: inactive; ATXN2 expr inh: -4%

How did CC1Cc2ccccc2N1C(=O)CN1CCN(Cc2ccccc2)CC1 (configuration not stated) do in these assays?
TDP1 cell CPT: 7%; TGFb SMAD3 inh: -14%; HepG2 tox: -7%; TDP1 cell noCPT: 16%; S2 tox: inactive; ATXN2 expr inh: 7%

How did O=C(NCCc1ccc(F)cc1)C(=O)NCC(c1cccs1)S(=O)(=O)c1ccccc1 (configuration not stated) do in these assays?
TDP1 cell CPT: inconclusive; TGFb SMAD3 inh: -14%; HepG2 tox: 0%; TDP1 cell noCPT: inconclusive

What do the screens show for `N/C(Cc1ccc(Cl)cc1)=N\OC(=O)c1cccc2ccccc12`?
TDP1 cell CPT: inconclusive; TGFb SMAD3 inh: 8%; HepG2 tox: -29%; TDP1 cell noCPT: 29µM*; ATXN2 expr inh: inconclusive

Results for Cc1cccc(-c2cc(N3CCCN(C)CC3)n3nccc3n2)c1 ?
TDP1 cell CPT: inconclusive; TGFb SMAD3 inh: 18%; HepG2 tox: -13%; TDP1 cell noCPT: inconclusive; S2 tox: inactive; ATXN2 expr inh: -2%
